The source of these data is PubChem BioAssay.

Assay [1] has as its system TRPC4 beta (transient receptor potential cation channel C4), mouse. Briefly: activators of mouse TRPC4 channel, confirmation, cell-based, Fluo4 calcium, HEK293 TRPC4beta/mu-opioid, duplicates, 10 µM (AID 2426;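 active = fluorescence ratio normalized to control raised more than 50% in primary screen plus both repeat runs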;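 for activation: percent rise of integrated ratio over buffer wells lacking compound which define 0%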). The note with it: Fluo4 calcium fluorescence, at 10 µM; stronger effect = higher value.
The test system of assay [2] is transient receptor potential cation channel C4 beta (TRPC4), mouse. Briefly: activators of mouse TRPC4 channel, confirmation, cell-based, second round, Fluo4, HEK293 TRPC4beta/mu-opioid, 1 µM (AID 2461;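 active = primary screen active and over 50% activation in each of two duplicate runs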;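 for activation: 0% = wells without test compound as baseline of integrated fluorescence ratio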). The conditions noted are these: Fluo4 calcium fluorescence, at 1 µM; stronger effect = higher value.
Assay [3] relates to TRPC4 (transient receptor potential cation channel C4 beta), mouse. Kind of assay: positive allosteric modulators of mouse TRPC4, confirmation, cell-based, second round, Fluo-4, HEK293 TRPC4beta/mu-opioid, 1 µM (AID 2554;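 active = primary screen hit whose fluorescence ratio, in both repeats, exceeds the weak agonist control mean by 3 SD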). The conditions noted are these: DAMGO EC20, Fluo-4 calcium flux, at 1 µM; stronger effect = higher value. Background: Calcium flux is commonly read through the fluorescence of an indicator in the cells.

Assay [4] deals with TRPC4 beta (transient receptor potential cation channel C4), mouse. Kind of assay: positive allosteric modulators of mouse TRPC4, confirmation, cell-based, Fluo-4, HEK293 TRPC4beta/mu-opioid (AID 2555;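 active = primary screen hit whose calcium fluorescence ratio, in both repeats, exceeds the weak agonist control mean by 3 SD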). The conditions noted are these: DAMGO EC20, Fluo-4 calcium flux, at 10 µM; stronger effect = higher value.
In assay [5] the target is Short transient receptor potential channel 4 (Mus musculus) (UniProt Q9QUQ5). Kind of assay: inhibitors of mouse TRPC4 channel, confirmation, cell-based, Fluo4, HEK293 TRPC4beta/mu-opioid (AID 2636;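 active = calcium signal cut by more than 3 SD below the full-agonist control yet still positive, in both repeats and the earlier primary screen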). The conditions noted are these: DAMGO, Fluo4 calcium flux, at 10 µM; stronger effect = higher value.
Sequence of Short transient receptor potential channel 4 (Mus musculus) (Q9QUQ5 whole entry, looked up): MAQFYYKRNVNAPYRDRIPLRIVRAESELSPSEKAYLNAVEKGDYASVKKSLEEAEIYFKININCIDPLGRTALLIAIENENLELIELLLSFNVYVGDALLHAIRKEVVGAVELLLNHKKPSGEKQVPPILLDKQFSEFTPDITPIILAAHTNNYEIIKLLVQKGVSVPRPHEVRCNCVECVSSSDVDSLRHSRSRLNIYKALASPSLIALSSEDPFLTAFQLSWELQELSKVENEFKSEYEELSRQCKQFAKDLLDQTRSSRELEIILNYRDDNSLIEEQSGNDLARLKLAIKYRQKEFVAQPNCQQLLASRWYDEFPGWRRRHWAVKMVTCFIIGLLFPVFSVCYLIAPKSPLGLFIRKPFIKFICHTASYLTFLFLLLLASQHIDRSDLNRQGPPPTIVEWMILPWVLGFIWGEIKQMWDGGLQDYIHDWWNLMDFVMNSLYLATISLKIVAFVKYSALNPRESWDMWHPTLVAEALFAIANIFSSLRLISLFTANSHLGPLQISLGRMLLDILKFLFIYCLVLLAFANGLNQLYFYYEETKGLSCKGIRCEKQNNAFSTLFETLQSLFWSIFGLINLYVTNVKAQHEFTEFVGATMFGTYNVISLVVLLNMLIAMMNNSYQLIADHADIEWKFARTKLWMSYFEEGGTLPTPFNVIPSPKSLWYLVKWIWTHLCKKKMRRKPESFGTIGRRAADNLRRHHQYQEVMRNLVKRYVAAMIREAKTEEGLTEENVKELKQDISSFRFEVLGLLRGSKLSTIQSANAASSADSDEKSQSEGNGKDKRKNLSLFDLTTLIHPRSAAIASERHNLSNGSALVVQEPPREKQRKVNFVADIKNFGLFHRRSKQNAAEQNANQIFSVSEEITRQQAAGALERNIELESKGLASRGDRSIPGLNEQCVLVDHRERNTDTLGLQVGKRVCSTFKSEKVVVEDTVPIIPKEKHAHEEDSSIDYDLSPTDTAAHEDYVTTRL
Assay [6] shares this target. Briefly: inhibitors of mouse TRPC4 channel, confirmation, cell-based, second round, Fluo4, HEK293 TRPC4beta/mu-opioid, 1 µM (AID 2637;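 active = calcium signal ratio cut to more than 3 SD under the fully stimulated control mean yet still positive, in both repeats and the primary screen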). The conditions noted are these: Fluo4 calcium flux, DAMGO, at 1 µM; stronger effect = higher value.
Assay [7] shares this target. Kind of assay: TRPC4 positive allosteric modulators, dose response, cell-based, HEK293 TRPC4/mu-opioid, Fluo-4 calcium, EC20 DAMGO (AID 434941;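 active = earlier screen potentiator hit that boosts the TRPC4 ion channel at some dose, with a dose response; inactive = no potentiation, no dose response, or not a prior hit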;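 note: calcium entry triggered by an EC20 dose of DAMGO at the co-expressed mu-opioid receptor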).
For assay [8] the target is unchanged. Kind of assay: mouse TRPC4 channel inhibitors, dose response, cell-based, HEK293 TRPC4/mu-opioid, Fluo-4 calcium (AID 434942;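 active = primary screen inhibitor hit that blocks the TRPC4 channel at some tested dose, yielding a dose curve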).
The target of assay [9] is Short transient receptor potential channel 6 (Mus musculus) (UniProt Q61143). Kind of assay: inhibition of mouse TRPC6 channel, confirmation, selectivity assay for TRPC4 inhibitor project, cell-based, HEK293, membrane potential dye, duplicate (AID 434948;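 active = active in primary screen and both duplicates, each dropping signal beyond three positive-control SD with fluorescence still positive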). The note with it: HEK293 TRPC6, membrane potential dye fluorescence, at 10 µM; inhibition: stronger effect = higher value, stimulated with maximal-effect acetylcholine unless noted; outcome: stimulated with maximal-effect acetylcholine unless noted.
Sequence of Short transient receptor potential channel 6 (Mus musculus) (Q61143 whole entry, looked up): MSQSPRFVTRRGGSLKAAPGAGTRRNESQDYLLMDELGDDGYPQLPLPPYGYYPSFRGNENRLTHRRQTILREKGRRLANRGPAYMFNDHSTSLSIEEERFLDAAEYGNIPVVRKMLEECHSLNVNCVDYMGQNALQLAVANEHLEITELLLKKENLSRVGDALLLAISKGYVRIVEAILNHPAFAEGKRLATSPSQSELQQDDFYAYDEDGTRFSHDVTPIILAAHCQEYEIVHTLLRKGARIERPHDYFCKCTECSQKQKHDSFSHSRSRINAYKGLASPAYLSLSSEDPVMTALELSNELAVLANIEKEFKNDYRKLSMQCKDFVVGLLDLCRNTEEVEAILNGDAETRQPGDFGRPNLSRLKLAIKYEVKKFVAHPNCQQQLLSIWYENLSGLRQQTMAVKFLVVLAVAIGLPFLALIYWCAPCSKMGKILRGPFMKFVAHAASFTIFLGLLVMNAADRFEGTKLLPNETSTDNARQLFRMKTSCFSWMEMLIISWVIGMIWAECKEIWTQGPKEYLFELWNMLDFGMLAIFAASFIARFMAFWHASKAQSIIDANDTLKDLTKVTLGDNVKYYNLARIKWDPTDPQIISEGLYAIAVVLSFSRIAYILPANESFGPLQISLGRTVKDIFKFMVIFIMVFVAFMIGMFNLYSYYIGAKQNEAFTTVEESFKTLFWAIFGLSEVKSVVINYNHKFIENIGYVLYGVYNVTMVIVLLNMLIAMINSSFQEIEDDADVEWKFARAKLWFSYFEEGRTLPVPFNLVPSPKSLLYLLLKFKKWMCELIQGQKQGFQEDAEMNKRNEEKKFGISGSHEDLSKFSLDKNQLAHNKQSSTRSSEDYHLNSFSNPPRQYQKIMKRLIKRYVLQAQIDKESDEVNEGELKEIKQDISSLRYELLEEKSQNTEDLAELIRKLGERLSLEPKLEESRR

Assay [10] has the same target. Briefly: activation of mouse TRPC6 channel, confirmation, selectivity assay for TRPC4 activator project, cell-based, HEK293, membrane potential dye, duplicate (AID 434950;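 active = membrane potential signal rise above negative control mean plus 3 SD in both duplicates, also active in the earlier TRPC4 screen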;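 for activation: 0% = buffer only wells and 100% = acetylcholine maximal-effect wells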). The note with it: HEK293 TRPC6, membrane potential fluorescence, at 10 µM; stronger effect = higher value.
For assay [11] the target is unchanged. Kind of assay: TRPC6 potentiation by TRPC4 potentiator hits, confirmation, selectivity assay for TRPC4 potentiator project, HEK293 cells, membrane potential dye, duplicate (AID 434952;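 active = compound raising the membrane signal above positive-control mean plus 3 SD in both repeats, and a primary screen hit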). The note with it: HEK293 TRPC6, membrane potential dye fluorescence, at 10 µM; maximal acetylcholine added after compound unless noted.
In assay [12] the target is Short transient receptor potential channel 4 (Mus musculus) (UniProt Q9QUQ5). Briefly: calcium flux activators in TRPC4/5HT1a cells, counter-screen for TRPC4 activator project, cell-based, second counter screen, HEK293 TRPC4/5HT1a, Fluo-4 (AID 434977).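 For activation: plate controls were assay buffer for no effect and maximal serotonin response for full effect.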 The conditions noted are these: Fluo-4 calcium flux, at 10 µM; stronger effect = higher value.
Assay [13] in a line: calcium flux inhibitors in TRPC4/5HT1a cells, confirmation, counter-screen for TRPC4 inhibitor project, cell-based, second counter screen, HEK293 TRPC4/5HT1a, Fluo-4 (AID 434978;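 active = primary screen active whose calcium signal fell more than 3 SD beyond the full-serotonin control mean in both duplicate plates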;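 note: serotonin given first at submaximal then at maximal dose after compound preincubation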). The conditions noted are these: Fluo-4 calcium flux, at 10 µM; inhibition: stronger effect = higher value, serotonin added to trigger calcium flux unless noted; outcome: serotonin added to trigger calcium flux unless noted.

Assay [14] relates to TRPC4 (mouse), co-expressed with 5HT1a in HEK293. Briefly: calcium flux potentiators in TRPC4/5HT1a cells, confirmation, counter-screen for TRPC4 potentiator project, cell-based, second counter screen, HEK293 TRPC4/5HT1a, Fluo-4 (AID 434979;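 active = signal rise over 3 SD above mean of control wells given weak agonist, in both repeats and first screen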). The note with it: Fluo-4 calcium flux, at 10 µM; outcome: serotonin added at its EC20 dose unless noted; potentiation: stronger effect = higher value, serotonin added at its EC20 dose unless noted.

Assay [15] in a line: calcium flux activation in mu-opioid HEK293 cells, confirmation, counter-screen for TRPC4 activator project, cell-based, HEK293 mu-opioid receptor line (AID 449723;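 active = hit in primary screen, with calcium signal over 5 SD above buffer well mean in both duplicates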;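 note: counter screen cells carry the mu-opioid receptor alone and lack TRPC4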). The note with it: Fluo-4 calcium fluorescence, at 10 µM; stronger effect = higher value.
Assay [16] can be described thus: calcium flux enhancement in mu-opioid HEK293 cells, confirmation, counter-screen for TRPC4 allosteric potentiator project, cell-based, HEK293 mu-opioid receptor line (AID 449724;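 active = calcium signal rise more than 3 SD above the low-dose agonist control mean, in both duplicate plates and the primary screen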;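 note: HEK293 cells carrying mu-opioid receptor only with no TRPC4 channel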). The note with it: Fluo-4 calcium flux, at 10 µM; compound added before EC20 DAMGO stimulus unless noted.
Assay [17] is described as follows: thallium flux activation in parental CHO cells, counter-screen for KCNQ1 potentiator project (AID 493006;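 active = duplicate-averaged activation above buffer control mean plus 5 SD of those controls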;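 for activation: fluorescence ratio of max minus min over baseline after K+ and Tl+ depolarization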). The note with it: parental CHO-K1 cells, FluxOR thallium flux, at 10 µM; stronger effect = higher value.
Assay [18] has as its target Potassium voltage-gated channel subfamily KQT member 1 (Homo sapiens) (UniProt P51787). Briefly: KCNQ1 potassium channel potentiators, confirmation, FluxOR thallium flux, CHO cells, duplicates (AID 493007;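 active = potentiation averaged over duplicate wells exceeding buffer-only control mean by more than 3 SD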;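 for outcome: cells depolarized by a potassium plus thallium sulfate stimulus after compound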;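 for potentiation: 0% = buffer-only wells and 100% = R-L3 activator control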). The conditions noted are these: KCNQ1 cell line, FluxOR thallium flux fluorescence, at 10 µM; stronger effect = higher value, % of reference activator effect, buffer zero.
The target in assay [19] is Potassium voltage-gated channel subfamily KQT member 2 (Rattus norvegicus) (UniProt O88943). Briefly: rat KCNQ2 channel potentiation, selectivity assay for KCNQ1 potentiator project, KCNQ2-CHO-K1 cells (AID 493009;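 active = mean duplicate potentiation above the buffer control mean plus 5 SD of buffer wells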;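 note: assay conditions were tuned for KCNQ1 rather than KCNQ2 modulators; signal is max minus min fluorescence divided by baseline after thallium stimulus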). The note with it: FluxOR thallium flux fluorescence, at 10 µM; stronger effect = higher value, scaled: buffer 0, activator control 100.
Sequence of Potassium voltage-gated channel subfamily KQT member 2 (Rattus norvegicus) (O88943 whole entry, looked up): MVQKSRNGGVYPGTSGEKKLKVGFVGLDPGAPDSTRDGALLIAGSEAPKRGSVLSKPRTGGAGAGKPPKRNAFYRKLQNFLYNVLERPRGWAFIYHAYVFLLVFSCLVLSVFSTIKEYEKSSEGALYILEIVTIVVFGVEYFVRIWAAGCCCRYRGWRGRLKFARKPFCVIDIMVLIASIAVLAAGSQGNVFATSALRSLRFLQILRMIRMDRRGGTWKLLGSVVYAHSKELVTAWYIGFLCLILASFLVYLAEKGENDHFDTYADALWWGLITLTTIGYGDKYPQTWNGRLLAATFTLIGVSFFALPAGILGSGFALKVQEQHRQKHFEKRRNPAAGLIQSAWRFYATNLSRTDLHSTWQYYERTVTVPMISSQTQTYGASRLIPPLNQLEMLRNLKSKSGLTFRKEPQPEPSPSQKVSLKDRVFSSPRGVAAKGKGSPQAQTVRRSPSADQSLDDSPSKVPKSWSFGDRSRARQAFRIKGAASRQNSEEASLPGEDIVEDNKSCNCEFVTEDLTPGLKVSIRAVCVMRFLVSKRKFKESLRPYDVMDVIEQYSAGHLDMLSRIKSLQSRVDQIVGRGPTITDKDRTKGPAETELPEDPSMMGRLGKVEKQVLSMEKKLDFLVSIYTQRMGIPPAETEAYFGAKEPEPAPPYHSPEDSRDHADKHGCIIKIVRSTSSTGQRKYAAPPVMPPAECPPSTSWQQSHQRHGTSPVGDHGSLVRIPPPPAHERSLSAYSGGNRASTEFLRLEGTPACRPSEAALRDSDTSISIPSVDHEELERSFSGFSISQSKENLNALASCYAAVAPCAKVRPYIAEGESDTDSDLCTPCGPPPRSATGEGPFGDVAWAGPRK

Each structure is given as a SMILES string. For part of these data: Entries with a potency or affinity are not part of this list. The source made the active and inactive calls.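 Rule for the calls, unless noted: active = calcium signal rise above buffer-control mean plus 5 SD in both duplicates, and also a hit in the primary screen; inactive = the rest.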

Sequence of Potassium voltage-gated channel subfamily KQT member 1 (Homo sapiens) (P51787 whole entry, looked up): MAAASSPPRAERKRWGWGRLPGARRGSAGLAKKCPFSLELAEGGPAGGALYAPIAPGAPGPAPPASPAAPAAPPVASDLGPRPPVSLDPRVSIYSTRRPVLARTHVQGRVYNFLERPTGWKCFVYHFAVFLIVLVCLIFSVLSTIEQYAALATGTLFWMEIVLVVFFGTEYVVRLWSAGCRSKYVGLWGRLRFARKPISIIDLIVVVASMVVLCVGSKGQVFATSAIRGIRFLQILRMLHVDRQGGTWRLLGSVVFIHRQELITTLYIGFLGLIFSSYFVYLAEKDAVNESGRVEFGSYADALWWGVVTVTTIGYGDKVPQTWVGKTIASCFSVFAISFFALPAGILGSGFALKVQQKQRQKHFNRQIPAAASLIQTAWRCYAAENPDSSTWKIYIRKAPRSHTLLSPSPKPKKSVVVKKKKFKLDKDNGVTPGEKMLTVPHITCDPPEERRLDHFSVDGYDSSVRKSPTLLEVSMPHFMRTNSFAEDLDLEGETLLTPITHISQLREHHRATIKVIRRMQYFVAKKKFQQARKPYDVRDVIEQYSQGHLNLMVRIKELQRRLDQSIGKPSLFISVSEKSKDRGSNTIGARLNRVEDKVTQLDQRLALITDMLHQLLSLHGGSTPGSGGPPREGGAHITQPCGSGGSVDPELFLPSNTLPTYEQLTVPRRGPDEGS

In the case of `Cc1cc(-c2ccccc2)cc(C)[n+]1Cc1ccccc1`, the activation in assay [1] was 142% (active). The outcome in assay [2], in [3], in [4], in [5], in assay [6] and in assay [7] was inactive. In addition, the result in assay [8], in assay [9], in assay [10], in [11], in [12] and in assay [13] was inactive. Moreover, the result in assay [14], in [15] and in assay [16] was inactive.

As to `O=C1NC(=O)N(Cc2ccc(F)cc2)C(=O)/C1=C/c1cccs1`, the result in [17], in [18] and in [19] was inactive.

In the case of `CC1CN(c2ccc([N+](=O)[O-])c3cccnc23)CC(C)N1` (configuration not stated), the activation in assay [1] was 108% (active); in assay [2], 81% (active); in assay [12], 35.7% (active). Further, the result in assay [3], in assay [4], in assay [5], in assay [6], in assay [7] and in assay [8] was inactive. Moreover, the call in assay [9], in [10], in assay [11], in [13], in assay [14] and in assay [15] was inactive. Besides, in assay [16], the outcome was inactive.

Regarding `N=c1c[n+](CC23CC4CC(CC(C4)C2)C3)[n-]o1`, the values for the activation in assay [1], in [2] and in assay [10] were 294% (active), 114% (active) and 38% (active), respectively. Further, the result in assay [3], in assay [4], in assay [5], in assay [6], in assay [7] and in [8] was inactive. Further, the call in [9], in assay [11], in assay [12], in [13], in assay [14] and in assay [15] was inactive. Further, the outcome in assay [16] was inactive.

Consider `C[C@H]1OC[C@@H](C[N+](C)(C)C)O1`, for which the activation in [1] was 152% (active); in assay [2], 99% (active); in [10], 96% (active); in assay [12] it was 85% (active); in assay [15], 87.7% (active). In addition, the outcome in assay [3], in [4], in assay [5], in [6], in assay [7] and in [8] was inactive. For the same molecule, the molecule was called inactive in assay [9], in assay [11], in assay [13], in assay [14] and in [16].

Take `COc1ccc(CNCCc2ccc3c(c2)OCO3)cc1Br`: the activation in assay [1] is 141% (active); in [10], 47.5% (active); in [12], 27.3% (active). Further, the outcome in assay [2], in assay [3], in assay [4], in assay [5], in [6] and in assay [7] was inactive. In addition, the result in assay [8] and in [15] was inactive. For the same molecule, the outcome in assay [9], in [11], in assay [13], in assay [14] and in assay [16] was “inactive [setting not given]” in each case.

For `COc1ccccc1CC(=O)N1CCN(CCc2ccccc2)CC1`, the activation in [1] was 79% (active); in assay [10], 48.5% (active); in assay [12], 13.4% (active). The outcome in assay [2], in assay [3], in assay [4], in assay [5], in assay [6] and in [7] was inactive. The result in [8], in assay [9], in assay [11], in [13], in assay [14] and in [15] was inactive. In addition, the result in assay [16] was inactive.

`CN1CCC(c2c[nH]c3ccccc23)C1` (configuration not stated): the result in assay [17], in assay [18] and in [19] was inactive.

Regarding `CCC(=O)OC1(c2cccc(C)c2)CC(C)N(C)CC1C` (configuration not stated), the activation in assay [1] is 79% (active); in assay [10], 74.5% (active). Also, the result in [2], in [3], in assay [4], in [5], in [6] and in [7] was inactive. For the same molecule, the result in assay [8], in assay [12] and in [15] was inactive. Also, the outcome in assay [9], in assay [11], in [13], in [14] and in assay [16] was “inactive [setting not given]” each time.

As to `CCOC(=O)C1(CCc2ccccc2)CCN(Cc2csc(C(C)=O)c2)CC1`, the outcome in [1], in assay [2], in assay [3], in [4], in assay [5] and in [6] was inactive. The outcome in [7], in [8], in assay [9], in [11], in [12] and in assay [13] was inactive. Besides, the outcome in assay [14], in [15] and in [16] was inactive. Further, the activation in assay [10] was 57.5% (active).

With `CN1CCN(c2cc(N3CCCC3)c([N+](=O)[O-])cc2F)CC1`, the outcome in [17], in [18] and in assay [19] was inactive.

As for `O=C(CCCc1ccccc1)NCCc1cnc[nH]1`, the activation in assay [1] is 137% (active); in assay [12], 35.3% (active). The result in [2], in [3], in assay [4], in [5], in assay [6] and in assay [7] was inactive. Further, the result in assay [8], in [9], in assay [10], in assay [11], in assay [13] and in assay [14] was inactive. Further, the result in assay [15] and in [16] was inactive.

On to `Nc1cc(N2CCNCC2)ccc1[N+](=O)[O-]`, for which the activation is 199% (active) in assay [1], 84% (active) in assay [2] and 10.7% (active) in [12]. Further, the outcome in [3], in [4], in assay [5], in [6], in assay [8] and in assay [9] was inactive. The molecule was called inactive in assay [10], in [11], in assay [13], in assay [15] and in [16]. The potentiation in assay [14] is 38.4% (active).

Regarding `Cc1ccc(C[n+]2c(-c3ccc(C)cc3)cc(-c3ccc(C)cc3)cc2-c2ccc(C)cc2)cc1`, the activation in assay [1] was 152% (active); in [12], 48.5% (active); in assay [15] it was 19.8% (active); in assay [17], 142% (active). Moreover, the outcome in assay [2], in assay [3], in assay [4], in assay [5], in assay [6] and in [7] was inactive. In addition, the result in [8], in assay [9], in [10], in assay [11], in [13] and in assay [14] was inactive. In addition, the result in [16] was inactive. The potentiation in assay [18] was 124% (active); in assay [19] it was 185% (active).

On to `CCN(CC)c1ccc(/C=C/[N+](=O)[O-])cc1`, for which the activation in assay [1] was 96% (active); in assay [10] it was 906% (active); in assay [12], 67.9% (active); in assay [15], 113% (active). Moreover, the result in [2], in assay [3], in assay [4], in [5], in assay [6] and in assay [7] was inactive. The result in assay [8], in assay [9], in assay [11], in assay [13], in assay [14] and in assay [16] was inactive.

`CC(=NCc1ccc(F)cc1)c1c(O)n(C)c(=O)n(C)c1=O`: the activation in assay [17] was 144% (active). In addition, the potentiation in [18] is 91.5% (active). Further, the outcome in assay [19] was inactive.

For the molecule `CCOC(=O)c1cc(C)n(CCc2cnc[nH]2)c1C`, the activation was 143% (active) in assay [1], 89% (active) in [2], 26% (active) in assay [10] and 76% (active) in assay [12]. Besides, the outcome in [3], in assay [4], in [5], in [6], in assay [7] and in [8] was inactive. Moreover, the molecule was called inactive in [9], in assay [11], in assay [13], in [14], in assay [15] and in assay [16].
